Laboratory results published in PubChem BioAssay.
Records with an inconclusive call do not appear. Active and inactive are the calls of the source.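 Rule for the calls, unless noted: active = RAM network inhibition above 8.4% in each of two replicates, 3 SD over the compound average; inconclusive = above 8.4% inhibition in only one replicate; inactive = 8.4% inhibition or less in each replicate.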

Columns and labels:
[1] = S. cerevisiae growth inhibition in permissive medium (OD615), pilot counter-assay for S. cerevisiae lifespan shortening project, permissive growth control (AID 705;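 active = growth inhibition above 25% in both replicates, a cutoff set 3 SD above the mean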); settings: OD615, 24 h, at 10 µM, stronger effect = higher value
[2] = S. cerevisiae growth inhibition in restrictive medium, OD615, pilot screen, restrictive growth control, yeast lifespan reduction project (AID 706;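 active = growth inhibition above a set limit, 3 SD over mean compound inhibition, in both replicates, cut at about 43% in these data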;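 note: modified DeaD lifespan yeast strain shifted to restrictive glucose medium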); settings: OD615, 48 h, at 10 µM, stronger effect = higher value
[3] = doxorubicin toxicity protection in MRP-1 cells – H69AR cells, CellTiter-Glo, duplicate, MRP-1 activator project, pilot screen (AID 807;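 active = viability increase at or above a cutoff of the median across tested compounds plus 3 SD, cut at about 8.5% in these data, passing the limit was not always enough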;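 note: compound pretreatment 18-22 h then 72 h combined with doxorubicin; 0% = doxorubicin alone and 100% = vehicle without doxorubicin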); settings: H69AR viability with doxorubicin, CellTiter-Glo luminescence; at 10 µM; stronger effect = higher value
[4] = viability of HCT116 without oncogenic beta-catenin – human colon tumor cells, pilot screen (AID 823;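 active = cell viability at or below a set limit in both duplicate runs, the limit being the all-compound median minus 4 SD, cut at about 23% in these data, passing the limit was not always enough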;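 note: 0% = wells killed by 20 µM Hyamine and 100% = untreated DMSO cell wells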); settings: HCT116 beta-catenin knockout viability, CellTiter-Glo, 60 h; at 10 µM; stronger effect = lower value
[5] = viability of PTEN-null HCT116 cells – cell-based, HCT116 clonal line, CellTiter-Glo, pilot screen (AID 824;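 active = viability at or below 27.92% in each of two runs, the all-compound median minus 4 SD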;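 note: 0% = 20 µM Hyamine control and 100% = vehicle cell control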); settings: HCT116 PTEN-deleted viability, 60 h, at 10 µM, stronger effect = lower value
[6] = RAM signaling pathway blockade in yeast – S. cerevisiae, Pdr1DBD-CYC8 efflux-inhibited sensitized strain, primary screen (AID 1298);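 note: 0% = DMSO untreated cells without growth and 100% = 10 µM 1-NA-PP1 full growth; higher means more yeast growth rescued from 5-FOA killing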; settings: S. cerevisiae cbk1-as DSE1-URA3 strain, 5-FOA growth OD615, 2 d; at 50 µM; stronger effect = higher value
[7] = HUVEC growth inhibition – cell-based, human, primary screen (AID 575;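 active = viability at or below 30% in both replicate assays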;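 note: 100% = median of untreated cell wells with 0.1% DMSO on each plate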); settings: HUVEC proliferation, CellTiter-Glo luminescence, 72 h; at 10 µM; stronger effect = lower value
[8] = H69AR cell proliferation blockers – human, duplicate replicates, primary screen (AID 580;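 active = viability at or under a set limit in both replicates, limit being median viability minus 3 SD, cut at about 48% in these data, passing the limit was not always enough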;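 note: 100% = mean luminescence of untreated wells and 0% = no signal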); settings: H69AR lung tumor cells viability, ATP luminescence, 72 h; at 10 µM; stronger effect = lower value
[9] = MRP1 drug-resistance reversers in H69AR cells – cell-based, doxorubicin co-treatment, pilot screen (AID 601;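 active = viability loss from added drug above about 55%, and viability with drug at most 40%, in both replicates, limit read from the data, passing the limit was not always enough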); settings: CellTiter-Glo, 72 h, at 10 µM; for differential viability (reversal): stronger effect = higher value
[10] = yeast transport mutant growth inhibition pilot in 384-well plates, post-Golgi transport modulator project (AID 636; in the data active = inhibition above about 31%); settings: absorbance 615 nm, about 18 h, stronger effect = higher value
[11] = growth suppression of yeast trafficking mutant, preliminary HTS, modulators of trafficking downstream of Golgi apparatus project, 1536-format plate, OD 615 nm (AID 637; in the data active = inhibition above about 30%); settings: yeast transport mutant growth, absorbance 615 nm, 18 h; stronger effect = higher value
[12] = RAM pathway blockade in budding yeast – dse1pr::URA3 reporter, 5-FOA selection, pilot screen (AID 869;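 active = inhibition over a set limit, the all-compound mean plus 3 SD, in both replicate runs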;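 note: 0% = DMSO wells with no growth and 100% = 10 µM 1-NA-PP1 with full growth; RAM network block rescues cells from 5-FOA so hits raise OD615 growth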); settings: S. cerevisiae dse1pr::URA3 5-FOA growth, OD615, 2 d; at 10 µM; stronger effect = higher value; strain carries analog-sensitive mutant Cbk1 kinase
[13] = H69AR cells + 2 uM doxorubicin, measured here: viability with 2 uM doxorubicin, stronger effect = lower value
[14] = H69AR cells, compound alone cytotoxicity

SMILES	growth inhibition [1]	growth inhibition [2]	viability increase [3]	viability [4]	viability [5]	RAM network inhibition [6]	viability [7]	viability [8]	differential viability (reversal) ([9]; H69AR cells + 2 uM doxorubicin)	viability [9, 13]	viability [9, 14]	inhibition [10]	inhibition [11]	inhibition [12]
CCOC(=O)C1CCN(C(C(=O)NC2CCCCC2)c2ccc(OC)cc2)CC1 (configuration not stated)	-4.53% (inactive)	-11.7% (inactive)	-1.91% (inactive)	93.2% (inactive)	88.6% (inactive)	3.74% (inactive)	–	–	–	–	–	–	–	–
O=C(Cn1c(=O)oc2cc(S(=O)(=O)N3CCCC3)ccc21)NC1CCCc2ccccc21 (configuration not stated)	-5.83% (inactive)	-9.71% (inactive)	-0.88% (inactive)	97% (inactive)	79.4% (inactive)	10.3% (inactive)	–	–	–	–	–	–	–	–
COc1ccccc1S(=O)(=O)Cc1ccc(C(=O)NCc2cccnc2)o1	0.915% (inactive)	-0.525% (inactive)	-1.11% (inactive)	97.8% (inactive)	94.9% (inactive)	2.56% (inactive)	–	–	–	–	–	–	–	–
Cc1ccc(Nc2ncnc3nc[nH]c23)cc1Cl	1.92% (inactive)	31.3% (inactive)	-1.76% (inactive)	105% (inactive)	90.8% (inactive)	4.7% (inactive)	–	–	–	–	–	–	–	–
CC1(C)Cc2c(c(=S)nc(-c3ccccc3)n2CCCN2CCOCC2)CO1	-12.8% (inactive)	6.05% (inactive)	-3.1% (inactive)	97.2% (inactive)	–	2.19% (inactive)	–	–	–	–	–	–	–	–
CN1C(=O)c2cccc(NC(=O)CCc3ccccc3)c2C1=O	-6.67% (inactive)	1.67% (inactive)	0.13% (inactive)	99% (inactive)	93% (inactive)	1.84% (inactive)	–	–	–	–	–	–	–	–
CC(c1ccco1)N(C(=O)COc1ccc(Cl)cc1Cl)c1ccccn1 (configuration not stated)	-10.9% (inactive)	-10.3% (inactive)	-4.89% (inactive)	–	65.6% (inactive)	7.28% (inactive)	71.6% (inactive)	76.4% (inactive)	3.06% (inactive)	73.3%	76.4%	-6.71% (inactive)	-10.3% (inactive)	2.06% (inactive)
CCCCOc1ccc(S(=O)(=O)Nc2cc(OC)ccc2OC)cc1	-1.52% (inactive)	-16.5% (inactive)	0.92% (inactive)	54.8% (inactive)	71.3% (inactive)	7.83% (inactive)	–	–	–	–	–	–	–	–
CCn1cc(C(=O)NC2CCCCC2)c(=O)c2cc(S(=O)(=O)N(C)C)ccc21	-0.125% (inactive)	2.4% (inactive)	-1.45% (inactive)	102% (inactive)	94.7% (inactive)	-1.57% (inactive)	–	–	–	–	–	–	–	–
CCOC(=O)Nc1ccc(S(=O)(=O)Nn2cnnc2)cc1	-14.5% (inactive)	1.07% (inactive)	0% (inactive)	89% (inactive)	108% (inactive)	3.94% (inactive)	–	–	–	–	–	–	–	–
Cc1ccc(-c2cc(C(F)F)nc(NCc3cccnc3)n2)cc1	4.57% (inactive)	-8.25% (inactive)	–	51% (inactive)	64.2% (inactive)	0.76% (inactive)	63.9% (inactive)	80.3% (inactive)	-2.5% (inactive)	82.8%	80.3%	-2.63% (inactive)	0.48% (inactive)	1.65% (inactive)
CCN1CCN(c2cc(C)c3cc(NC(=O)c4cncc(Br)c4)ccc3n2)CC1	-4.93% (inactive)	-2.12% (inactive)	-6.22% (inactive)	–	–	-0.98% (inactive)	–	–	–	–	–	–	–	–
O=C(CCc1nc2ccccc2[nH]1)Nc1ccc2c(c1)OCCO2	-17.1% (inactive)	-18.4% (inactive)	-2.36% (inactive)	94.2% (inactive)	94.8% (inactive)	0.89% (inactive)	–	–	–	–	–	–	–	–
COC(=O)c1cc(=O)[nH]c(SCc2cccc(C)c2)n1	-9.72% (inactive)	-0.94% (inactive)	-3.27% (inactive)	102% (inactive)	101% (inactive)	6.8% (inactive)	–	–	–	–	–	–	–	–
N#Cc1nc(-c2ccc(Cl)cc2)oc1NCCc1ccccn1	1% (inactive)	0.83% (inactive)	-0.49% (inactive)	97.3% (inactive)	–	7.29% (inactive)	102% (inactive)	104% (inactive)	7.66% (inactive)	96%	104%	0.39% (inactive)	5.4% (inactive)	1.07% (inactive)
O=C(Nc1ccccc1-c1nc2ccccc2s1)c1ccco1	-6.38% (inactive)	-20.9% (inactive)	-5.19% (inactive)	74.7% (inactive)	61.9% (inactive)	6.4% (inactive)	–	–	–	–	–	–	–	–
CCOc1ccc(-n2nnc3c(=O)n(CC(=O)N4CCCc5ccccc54)cnc32)cc1	-3.47% (inactive)	-10.2% (inactive)	-0.3% (inactive)	85.3% (inactive)	84% (inactive)	2.69% (inactive)	–	–	–	–	–	–	–	–

SMILES	growth inhibition [1]	growth inhibition [2]	viability increase [3]	viability [4]	viability [5]	RAM network inhibition [6]	viability [7]	viability [8]	differential viability (reversal) ([9]; H69AR cells + 2 uM doxorubicin)	viability [9, 13]	viability [9, 14]	inhibition [10]	inhibition [11]	inhibition [12]
O=S(=O)(NCC(O)COCc1ccco1)c1cccs1 (configuration not stated)	-10.3% (inactive)	2.05% (inactive)	-3.34% (inactive)	92.8% (inactive)	–	6.29% (inactive)	114% (inactive)	83.7% (inactive)	-0.665% (inactive)	84.3%	83.7%	-6.62% (inactive)	-5.56% (inactive)	1.09% (inactive)
N#CC(=C1SC=CS1)c1nc(-c2ccccc2)cs1	5.05% (inactive)	-6.89% (inactive)	-3.21% (inactive)	84.4% (inactive)	–	9.12% (inactive)	–	–	–	–	–	–	–	–
Cn1c(Cn2c(=O)sc3ccccc32)nnc1SCc1ccccc1	-3.71% (inactive)	-6.89% (inactive)	0.76% (inactive)	72.9% (inactive)	71.2% (inactive)	4.4% (inactive)	–	–	–	–	–	–	–	–
CC(C)c1ccc(-c2nc(N3CCCCC3)[nH]c(=O)c2C#N)cc1	-17.7% (inactive)	3.37% (inactive)	-2.54% (inactive)	102% (inactive)	–	8.32% (inactive)	83.3% (inactive)	88.3% (inactive)	0.79% (inactive)	87.5%	88.3%	0.92% (inactive)	-3.49% (inactive)	2.5% (inactive)
COC(=O)c1ccc(Nc2ncnc3c2cnn3-c2cccc(C)c2)cc1	-13% (inactive)	-25.2% (inactive)	-3.78% (inactive)	109% (inactive)	93.4% (inactive)	10.5% (inactive)	–	–	–	–	–	–	–	–
COc1ccc(CCc2nc(-c3ccc(-n4cccc4)cc3)no2)cc1	-20.1% (inactive)	-25.5% (inactive)	1.78% (inactive)	93.9% (inactive)	91.6% (inactive)	6.54% (inactive)	–	–	–	–	–	–	–	–
COc1cc(OC)c(NS(=O)(=O)c2coc(C(N)=O)c2)cc1Cl	-4.63% (inactive)	-4.55% (inactive)	-3.53% (inactive)	105% (inactive)	95.8% (inactive)	6.88% (inactive)	–	–	–	–	–	–	–	–
COc1ccc(-n2c(SCC(=O)Nc3ccc4c(c3)OCO4)nc3c(c2=O)SCC3)cc1	-15.7% (inactive)	-12.5% (inactive)	-2.51% (inactive)	98.2% (inactive)	81.2% (inactive)	8.27% (inactive)	–	–	–	–	–	–	–	–
CCN(CC)CCn1c(=S)[nH]c2ccccc2c1=O	-8.59% (inactive)	6.18% (inactive)	-1.56% (inactive)	103% (inactive)	98.1% (inactive)	6.58% (inactive)	–	–	–	–	–	–	–	–
Cc1cc(C)cc(NC(=O)CSc2nnc(Cn3c(=O)sc4ccccc43)n2C)c1	-6.84% (inactive)	-21.8% (inactive)	-2.93% (inactive)	98.2% (inactive)	94.9% (inactive)	1.37% (inactive)	–	–	–	–	–	–	–	–
Cc1ccc2oc(=O)c3cnn(CC(=O)NCCc4ccsc4)c3c2c1	3.75% (inactive)	-1.42% (inactive)	-2.89% (inactive)	90.7% (inactive)	85.7% (inactive)	3.42% (inactive)	–	–	–	–	–	–	–	–
CCCCCOC(=O)CSc1nc2c(c(=O)[nH]c(=O)n2C)n1Cc1ccc(Cl)cc1	11.9% (inactive)	23.6% (inactive)	-3.26% (inactive)	93.2% (inactive)	84.7% (inactive)	2.16% (inactive)	–	–	–	–	–	–	–	–
COC(=O)c1nc2n(n1)C(c1ccc(OC)c(OC)c1)C(C(=O)OC1CCCCC1)=C(C)N2 (configuration not stated)	-0.32% (inactive)	-3.14% (inactive)	-5.23% (inactive)	97.5% (inactive)	–	6.75% (inactive)	88.9% (inactive)	83.3% (inactive)	-14.8% (inactive)	98%	83.3%	-6.49% (inactive)	-4% (inactive)	2.87% (inactive)
CCCCCCSc1cc(C)nc2ncnn12	-19% (inactive)	2.92% (inactive)	-0.06% (inactive)	93.6% (inactive)	83.2% (inactive)	0.21% (inactive)	–	–	–	–	–	–	–	–
CCOc1ccc(C2Oc3nc(SC)nnc3-c3ccccc3N2C(C)=O)cc1OC (configuration not stated)	6.18% (inactive)	4.39% (inactive)	-2.28% (inactive)	109% (inactive)	99.8% (inactive)	4.23% (inactive)	–	–	–	–	–	–	–	–
CCOc1ccc(N(CC(=O)NC(C)CC)S(=O)(=O)c2c(C)noc2C)cc1 (configuration not stated)	-4.58% (inactive)	-11.1% (inactive)	-0.76% (inactive)	99.3% (inactive)	93.1% (inactive)	2.66% (inactive)	–	–	–	–	–	–	–	–
CCOC(=O)c1c(NC(=O)c2cccs2)sc2c1CCC2	-13.6% (inactive)	-20.4% (inactive)	-0.45% (inactive)	91.7% (inactive)	90.4% (inactive)	4.33% (inactive)	–	–	–	–	–	–	–	–
